This is an account of results in PubChem BioAssay AID720690 (Broad Institute, 2013).

Entries with a potency or affinity are not part of this list. Activity calls are given as the source filed them.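 How the source made its calls: active means every repeat run showing a signal drop whose fitted half-maximal concentration is at most twice the top tested concentration; inconclusive means repeat runs disagree, or flat partial drop, or poor fit; inactive means the rest.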

A short description of this assay: HEK293T cytotoxicity, dose response, cytotoxicity control for miR-122 modulator project, cell-based, activator set, cherry-pick (AID 720690).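 Further: 0% = neutral control wells and -100% = MG132 cytotoxic control wells.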 As to conditions: HEK293T viability, CellTiter-Glo luminescence, 48 h; series mostly up to 26 µM; activity change, negative = cytotoxicity: at the top concentration. (In general: In ATP-based viability assays light output follows the ATP content of the culture.)
For the compound `COC(=O)C[C@@H]1CC[C@@H]2[C@@H](COc3ccc(NS(=O)(=O)c4ccccc4F)cc3C(=O)N2C)O1`, the “activity change, negative = cytotoxicity” value was 5.53% (inactive).
Then `CC(=O)N(C)C[C@@H]1[C@@H](c2ccc(-c3cccc(C#N)c3)cc2)[C@H](CO)N1C(C)=O`, with -9.1% (inactive).
Then `CC(=O)N(C[C@@H]1N[C@@H](CO)[C@H]1c1ccc(-c2ccccc2)cc1)C(C)C`, with -5.09% (inactive); and `C[C@H](NC(=O)C[C@@H]1CC[C@H]2[C@H](COc3ccc(NS(=O)(=O)c4ccc(Cl)cc4)cc3C(=O)N2C)O1)c1ccccc1`, with -12.7% (inactive); and `CNC(=O)C[C@@H]1CC[C@@H]2[C@H](COc3ccc(NC(=O)Nc4ccc(Cl)cc4)cc3C(=O)N2C)O1`, with 2.54% (inactive).
On to `COC(=O)C[C@@H]1CC[C@H]2[C@@H](COc3ccc(NC(=O)Nc4ccccc4C)cc3C(=O)N2C)O1`, for which the “activity change, negative = cytotoxicity” value was 2.59% (inactive).
Then `C/C=C/c1ccc([C@@H]2[C@@H](CNC(=O)c3ccncc3)N(C(=O)CC)[C@H]2CO)cc1`, with -12.1% (inactive); and `CC(C)CC#Cc1ccc2c(c1)O[C@H](CN(C)C(=O)c1cnccn1)[C@H](C)CN([C@@H](C)CO)S2(=O)=O`, with 2.29% (inactive); and `CN1C(=O)c2cc(NC(=O)c3cccc(F)c3)ccc2OC[C@H]2O[C@@H](CC(=O)O)CC[C@H]21`, with 8.84% (inactive).
For the compound `COc1cccc(NC(=O)Nc2ccc3c(c2)C(=O)N(C)[C@@H]2CC[C@H](CC(=O)O)O[C@H]2CO3)c1`, the “activity change, negative = cytotoxicity” value was 2.43% (inactive).
Turning to `C[C@H](CO)N1C[C@H](C)[C@H](CN(C)C(=O)C2CCC2)Oc2cc(-c3ccc(C(=O)N(C)C)cc3)ccc2S1(=O)=O`, the “activity change, negative = cytotoxicity” value was 3.87% (inactive).
Regarding `CC1CCN(CCc2nc3cc(NC(=O)Nc4ccccc4)ccc3n2C)CC1`, the “activity change, negative = cytotoxicity” value is 5.4% (inactive).
For `CC(=O)N1[C@H](CNC(=O)C2CC2)[C@H](c2ccc(-c3cccc(F)c3)cc2)[C@@H]1CO`, the “activity change, negative = cytotoxicity” value is -11.7% (inactive).
Regarding `COc1ccccc1NC(=O)Nc1ccc2c(c1)C(=O)N(C)[C@H]1CC[C@H](CC(=O)Nc3ccc4c(c3)COC4)O[C@@H]1CO2`, the “activity change, negative = cytotoxicity” value was 5.52% (inactive).
`C[C@H](CO)N1C[C@H](C)[C@H](CN(C)CC2CCCCC2)OCCCC[C@H](C)Oc2ccc(NC(=O)Nc3cccc4ccccc34)cc2C1=O`: the “activity change, negative = cytotoxicity” value is -26% [at 12 µM] (inactive).
In the case of `COCCNC(=O)C[C@@H]1CC[C@@H]2[C@H](COc3ccc(NS(=O)(=O)c4ccc(Cl)cc4)cc3C(=O)N2C)O1`, the “activity change, negative = cytotoxicity” value was -19.3% (inactive).
As for `C[C@@H]1CN([C@@H](C)CO)S(=O)(=O)c2ccc(C#Cc3ccncc3)cc2O[C@@H]1CN(C)C(=O)Nc1ccc2c(c1)OCO2`, the “activity change, negative = cytotoxicity” value is -19.2% (inactive).
Then `O=S(=O)(Nc1nccs1)c1ccc(NS(=O)(=O)c2cccs2)cc1`, with 15.5% (inactive).
`CC(=O)N1[C@H](CN(C(=O)c2ccc(F)cc2)C(C)C)[C@@H](c2ccccc2)[C@@H]1CO`: the “activity change, negative = cytotoxicity” value is -6.51% (inactive).
With `CCN(C[C@@H]1N[C@@H](CO)[C@@H]1c1ccc(C2=CCCC2)cc1)C(=O)c1cccnc1`, the “activity change, negative = cytotoxicity” value was 8.54% [at 23.5 µM] (inactive).
On to `COCC(=O)N(C[C@@H]1[C@@H](c2ccccc2)[C@@H](CO)N1C(=O)NC(C)C)C(C)C`, for which the “activity change, negative = cytotoxicity” value was 8.23% (inactive).
On to `CN1C(=O)c2cc(NC(=O)c3cccs3)ccc2OC[C@@H]2O[C@H](CC(=O)NCCN3CCCCC3)CC[C@H]21`, for which the “activity change, negative = cytotoxicity” value was -6.08% (inactive).
On to `CCC(=O)N1C[C@H]2[C@@H](c3ccccc31)[C@H](CO)N2Cc1cc(F)ccc1F`, for which the “activity change, negative = cytotoxicity” value is 12.3% (inactive).
For the compound `CNC(=O)C[C@@H]1CC[C@@H]2[C@H](COc3ccc(NC(=O)Nc4cccc(C)c4)cc3C(=O)N2C)O1`, the “activity change, negative = cytotoxicity” value is 7.34% (inactive).
The figure for `CN1C[C@@H]2[C@H](c3ccccc31)[C@@H](CO)N2C(=O)Nc1ccccc1` is -15.9% (inactive).
The figure for `C=CCNC(=S)NNC(=O)c1cccn(Cc2ccc(Cl)c(Cl)c2)c1=O` is -12% (inactive).
As to `C[C@@H]1CN([C@@H](C)CO)S(=O)(=O)c2ccc(/C=C/c3ccccc3)cc2O[C@@H]1CN(C)C(=O)NC1CCCCC1`, the “activity change, negative = cytotoxicity” value is -4.62% (inactive).
Consider `CC(C)NC(=O)Nc1ccc2c(c1)C(=O)N(C)[C@H]1CC[C@H](CC(=O)NCC(F)(F)F)O[C@H]1CO2`, for which the “activity change, negative = cytotoxicity” value was 12.3% (inactive).
Then `CCNC(=O)Nc1ccc2c(c1)C(=O)N(C)[C@H]1CC[C@H](CC(=O)Nc3ccccc3F)O[C@@H]1CO2`, with 8.23% (inactive); and `O=C(CN1CCN(c2nc(-c3ccccc3)cs2)CC1)Nc1ccc2c(c1)OCO2`, with -17.8% (inactive).
Turning to `Cc1onc(-c2ccccc2)c1C(=O)NCc1ccccn1`, the “activity change, negative = cytotoxicity” value was -9.52% (inactive).
As to `CCC(=O)N1[C@H](CO)[C@@H](c2ccccc2)[C@@H]1CN(C)C(=O)CN1CCOCC1`, the “activity change, negative = cytotoxicity” value is 2.2% [at 23.5 µM] (inactive).
As for `NC(=O)c1cn(-c2ccccc2)nc1-c1cc2ccccc2oc1=O`, the “activity change, negative = cytotoxicity” value was -23.6% (inactive).
The figure for `Cc1oc(-c2ccc(Cl)cc2)nc1CN1CCCC(C(=O)NCc2ccco2)C1` (centres undefined) is -7.14% (inactive).
